Screening results from PubChem BioAssay.
D2 antag: D2 dopamine receptor (human) antagonism; AID 485344; HEK293 TREx D2 cells, calcium flux, dopamine EC80; P14416; actives 2% (n = 340,000); inhibition, % at 10 µM; in the data active = inhibition above about 30%; inactive = below that, where a call was filed
Target sequence (P14416 whole entry, looked up): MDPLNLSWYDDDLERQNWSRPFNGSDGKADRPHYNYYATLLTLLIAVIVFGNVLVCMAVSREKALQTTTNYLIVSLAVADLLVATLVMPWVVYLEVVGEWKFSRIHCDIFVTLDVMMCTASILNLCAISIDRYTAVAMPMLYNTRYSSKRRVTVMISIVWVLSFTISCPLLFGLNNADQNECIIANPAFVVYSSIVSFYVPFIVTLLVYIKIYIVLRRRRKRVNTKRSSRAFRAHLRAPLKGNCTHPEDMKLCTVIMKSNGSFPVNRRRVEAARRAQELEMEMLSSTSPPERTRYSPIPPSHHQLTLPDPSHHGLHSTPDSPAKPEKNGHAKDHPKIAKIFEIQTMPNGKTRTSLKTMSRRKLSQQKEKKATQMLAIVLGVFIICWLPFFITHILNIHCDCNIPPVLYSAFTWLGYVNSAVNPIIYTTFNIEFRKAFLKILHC
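Tetracycline-induced HEK293 T-REx cells expressing D2 force-coupled to calcium signalling were dye-loaded, exposed to compound for 180 s, then challenged with an EC80 of dopamine; calcium flux was followed kinetically for a further 180 s.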
D2 ag-1: D2 dopamine receptor (human) agonism; P14416; HEK293 T-REx D2 cells, calcium flux agonist mode; activation, % at 2 µM; actives 0.53% (n = 340,000);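 active = activation over 3 SD above normal in the single-dose calcium agonist read, cut at about 30% in these data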
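Agonism scored from kinetic calcium signal (1 read/sec, 180 s) following compound pin transfer, after a 10 s baseline. Cells: HEK293 Trex line expressing inducible D2 receptor coupled to calcium, dye-loaded after overnight culture at 30 C.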
D2 PAM-1: positive allosteric modulators of human D2 dopamine receptor; potentiation, % at 10 µM; P14416; HEK293 T-REx D2, calcium flux, EC20 dopamine potentiation; actives 0.34% (n = 340,000);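 active = potentiation over 3 SD above the plate norm, cut at about 30% in these data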
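Tetracycline-induced HEK293 T-REx cells force-coupled to calcium signalling expressed D2; compounds were pin-added after a 10 s baseline, read kinetically 180 s, then an EC20 dopamine challenge followed with a further 180 s calcium read.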
D2 ag-2: activates the human D2 dopamine receptor | activation, % (concentration not given with the values) | DiscoveRx PathHunter D2 beta-arrestin, luminescence, 90 min; 100% = 57 uM dopamine signal | AID 624465 | actives 0.084% (n = 360,000); in the data active = activation above about 40%; inconclusive = between about 15% and that limit
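DiscoveRx PathHunter D2 beta-arrestin cells (2,100/well) attached overnight, then compound-stimulated 90 min at 37 C in HBSS/10 mM HEPES/0.1% Tween-20 buffer; beta-galactosidase complementation read by luminescence after 1 h at ambient temperature. Dopamine 57 uM final (EC100) as control.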
D2 PAM-2: human D2 receptor positive allosteric modulation. actives 0.23% (n = 360,000). potentiation, % (test concentration not listed). DiscoveRx D2 beta-arrestin cells, luminescence, 90 min; 100% = 57 uM dopamine signal; in the data active = potentiation above about 50%; inconclusive = mostly about 30% to 49%
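PathHunter beta-arrestin assay in DiscoveRx D2 cells. Compounds were added with an EC20 of dopamine (50 nM final) for 90 min at 37 deg C. Luminescence was read 1 h after detection reagent, with 57 uM dopamine as the EC100 control.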
Large screens that a line does not name were inactive; ! = repeats disagree. This is a sample that favours compounds with a hit; in the whole collection about 2.4% have one here.

CCOC(=O)C(CC)Sc1ncnc2c1c(-c1ccccc1)cn2-c1ccc(OC)cc1 (stereo unspecified)	none (no result: D2 antag, D2 PAM-1, D2 ag-2, D2 PAM-2)
Cc1ccc(Cn2c(C)c3cnn(CC(=O)NCCc4ccc(Cl)cc4)c(=O)c3c2C)cc1	none (no result: D2 antag, D2 ag-2, D2 PAM-2)
O=C(CSC1=NCCN1)Nc1cccc(C(F)(F)F)c1	D2 antag 75
Cc1ccc(NC(=O)CN(C)C(=O)c2cccc(S(=O)(=O)NCc3cccs3)c2)cc1	none
COCCn1c(Cc2ccccc2)nnc1SCC(=O)NC1CC1	D2 antag 32
Cc1cccc(C(=O)NCC(=O)OC(C)C(=O)Nc2ccc(Cl)cn2)c1 (stereo unspecified)	D2 antag 37
COCCCNC(=O)c1oc2c(c1C)-c1nn(Cc3cccc(Cl)c3)cc1CC2	none (no result: D2 antag, D2 ag-2, D2 PAM-2)
COCCNC(=O)c1c[nH]c2ccc(S(=O)(=O)N3CCc4ccccc43)cc2c1=O	none
Cc1ccccc1-n1nnnc1SCC(=O)c1c(N)n(C)c(=O)n(C)c1=O	none
Cc1ccc(-c2onc(C)c2C)cc1S(=O)(=O)NCc1ccco1	none (no result: D2 antag, D2 ag-2, D2 PAM-2)
CSCCC(NC(=O)OC(C)(C)C)C(=O)Oc1ccc2c(=O)c(-c3ccc4c(c3)OCCO4)coc2c1 (stereo unspecified)	D2 antag 33
COc1ccccc1CNC(=O)CCCNC(=O)c1ccc(Cl)cc1	D2 PAM-1 30
COCCCN1CC23C=CC(O2)C(C(=O)O)C3C1=O (stereo unspecified)	none
CCOc1ccc2nc(NC(=O)Nc3ccccc3)sc2c1	D2 antag 32
O=C(CCc1nc2ccccc2c(=O)[nH]1)Nc1cc(Cl)ccc1N1CCCCC1	D2 antag 43
COc1ccc(CC(=O)Nc2cccc(-c3nnc(-c4ccc(C)cc4)o3)c2)cc1OC	D2 ag-2 inconclusive
N#Cc1nc(COc2ccccc2Cl)oc1NCc1cccnc1	D2 antag 40
CCN1CCN(C(=O)C2c3cc(OC)c(OC)cc3C(=O)N(C)C2c2ccc(SC)cc2)CC1 (stereo unspecified)	D2 PAM-1 46.4
Oc1ccccc1N=Cc1c(O)ccc2ccccc12	none
COc1ccccc1C/C(N)=N/OC(=O)c1cccc([N+](=O)[O-])c1	D2 ag-2 inconclusive, D2 PAM-2 69.8
CCCNC(=O)Cn1c(=O)n(CC(=O)N2CCCCC2)c(=O)c2sccc21	none
OCCN1CCN(c2ncnc3nc[nH]c23)CC1	D2 antag 34
CC(C)C[C@@H](C(=O)NC1CCN(Cc2ccccc2)CC1)N1C(=O)N2CCc3c([nH]c4ccccc34)[C@@]2(C)C1=O	D2 antag 30.9
Cc1cc(C)cc(NC(=O)c2cccc(NC3=NC4CS(=O)(=O)CC4S3)c2)c1 (stereo unspecified)	D2 antag 34.1
Cc1ccc(C2=CC(c3ccccc3F)n3c(nc4ccccc43)N2)cc1C (stereo unspecified)	none (no result: D2 antag, D2 ag-2, D2 PAM-2)
COc1ccc(CCNC(=O)C2CC(=O)N(C3CCCCCCC3)C2)cc1OC (stereo unspecified)	D2 antag 93
O=C(CCN1CCC(c2ccccc2)C1)c1ccccc1 (stereo unspecified)	none (no result: D2 antag, D2 ag-1, D2 PAM-1)
Cc1ccc(-n2nc(CO)c(C(=O)NCc3ccccn3)n2)cc1	none (no result: D2 antag, D2 ag-2, D2 PAM-2)
COCCn1c(=S)[nH]c2cc(C(=O)NC(C)C)ccc2c1=O	none
Cc1ccc(NC(=O)c2cc(S(=O)(=O)N3CCCCC3)c[nH]2)cc1N(C)C	none (no result: D2 antag, D2 ag-2, D2 PAM-2)
CN1C(=O)/C(=C\c2ccc(N(C)C)cc2)OC1=S	D2 antag 47.5, D2 ag-1 86.3
COc1ccc2c(c1)C=C(CN1CCN(Cc3ccccc3C)C(CCO)C1)CO2 (stereo unspecified)	D2 antag 58
Cc1ccc(/C=N/NC(=O)c2nn(C)cc2Cl)cc1	none
COc1cccc(NC(=O)CN(C)C(=O)c2cccc(NS(=O)(=O)c3ccc(Br)cc3)c2)c1	none (no result: D2 antag, D2 ag-1, D2 PAM-1)
N#C/C(=C1\C(=O)Nc2c(Cl)cc(Cl)cc21)c1nnc2n1CCCCC2	D2 PAM-2 67 (no result: D2 antag, D2 ag-1, D2 PAM-1)
S=C(Nc1ccccc1Cl)N1CCC(c2ccccc2)C1 (stereo unspecified)	none
